Reference: PubChem BioAssay AID1347146 (National Center for Advancing Translational Sciences (NCATS), 2019)
Records with an inconclusive call do not appear. Values without a mark were called inactive. Calls of active or inactive are those of the source. Calls follow the shape of the dose curve; as a rule, active = well fitted inhibition curve with a large enough effect; inconclusive = small, poorly fitted or top-dose-only effect; inactive = no such curve, though single readings can be large or run the other way.

Each compound was assayed against Nicotinamide N-methyltransferase (Homo sapiens) (UniProt P40261) (assay: qHTS Assay for Inhibitors of N-terminal methyltransferase 1 (NTMT1): NNMT MTaseGlo counterscreen assay). Conditions: NNMT enzyme, MTase-Glo luminescence counterscreen; series mostly up to 57.1 µM; activity change, negative = inhibition: at the top concentration.
Source text: Assay Submitter (PI): Rong Huang Ph.D, Purdue University, West Lafayette, IN 47907
The N-terminal methytransferase 1 is the first methyltransferase that methylates protein alpha-N-amines and plays an important role in regulating cell mitosis, chromatin interactions and DNA repair. It is observed to be over-expressed in various cancer patient tissues like malignant melanoma and colorectal cancer tissues. Knockdown of NTMT1 in cancer cells causes cell mitotic defects and enhances sensitivity to DNA damaging chemotherapeutics. […] These critical cellular processes in which NTMT1 is implicated, coupled with emerging links to cellular dysfunction, strengthen the inference that NTMT1 is a compelling novel anticancer target. Progress have been made in understanding the molecular properties of NTMT1 and the biological consequences of protein alpha-N-terminal methylation, but there are no specific small molecule probes available for NTMT1 to fully characterize its MTase activity. To address this unmet need, a panel of assay is created and established to enable quantitative high-throughput screening (qHTS) for novel, potent, and selective small molecule NTMT1 inhibitors. Two orthogonal qHTS that use different reagents (ThioGlo vs. MTaseGlo) are developed for primary robotic screening against the NCATS chemical library of more than 400,000 small molecules. Identified inhibitors are reacquired, validated, and further characterized.
MTaseGlo Assay is a luminescence screen that measure the activity of methyltransferases based on the reaction product S-adenosyl homocysteine (SAH). The substrate SAM is converted to SAH upon enzyme activation. MTase-Glo reagent and detection solution convert SAH to ATP and measure the light from the luciferase reaction. Nicotinamide N-methyltransferase (NNMT) is a cystolic enzyme that catalyzes the transfer of a methyl group from the co-factor SAM onto the substrate, nicotinamide (NA) to form 1-methyl-nicotinamide (MNA) and SAH. NNMT MTaseGlo assay is used as a counterscreen to evaluate selectivity of identified inhibitors.
Early Translation Branch (ETB)
National Center for Advancing Translational Sciences (NCATS)
National Institute of Health (NIH)
NNMT enzyme, SAM, NA, and control is provided by the Huang laboratory.
In brief, 3 µL of enzyme mixture (final concentrations of 125 nM and 100 µM for NNMT and SAM, respectively) into all wells of a 1,536-well solid-bottom white plate (Greiner Bio One, Monroe, NC). 23 nL of DMSO or compound (final concentration range 234 nM to 143 microM) was transferred via Wako Pin-tool (Wako Automation, Richmond, VA) and incubated (RT) for ~15 minutes. Next, 1 µL of substrate (final concentration 1 µM NA) or buffer was dispensed, and the reaction proceeded for 30 minutes (RT, protected from light) followed by a 1 microL addition of [5X] MTase-Glo Reagent(R). Samples were incubated (RT, protected from light) for 30 minutes to allow for SAH to be converted to ADP, followed by a 5 microL addition of [1X] MTase-Glo Detection Solution(R) to allow for ADP to be converted to ATP, which was then detected with a luciferase reaction. Samples were centrifuged for 15 seconds at 1,000 RPM's, followed by a RT incubation for 30 minutes. Plates were then read using Luminescence optics on a ViewLux detector. Data were normalized to no-enzyme (0% activity) and no-inhibitor (DMSO; 100%) controls, and the resulting percent inhibition data were fitted to a 4-parameter Hill equation using Graphpad Prism.
Potency is read from the fitted curve at half-maximal effect.

Sequence of Nicotinamide N-methyltransferase (Homo sapiens) (P40261 whole entry, looked up): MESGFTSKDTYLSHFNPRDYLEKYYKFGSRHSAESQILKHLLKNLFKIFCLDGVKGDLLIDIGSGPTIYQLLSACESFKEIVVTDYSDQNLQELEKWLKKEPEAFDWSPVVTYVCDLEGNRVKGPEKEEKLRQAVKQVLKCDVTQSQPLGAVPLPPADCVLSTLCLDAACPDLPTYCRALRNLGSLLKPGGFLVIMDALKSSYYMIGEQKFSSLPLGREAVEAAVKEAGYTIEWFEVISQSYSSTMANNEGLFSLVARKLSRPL

Structure (SMILES) | activity change, negative = inhibition | Potency
Nc1ccc(CCNc2ncnc3c2ncn3C2OC(CO)C(O)C2O)cc1 (stereo not given) | -8.43% | 
c1cc(CN2CCCCC2)cc(OCCCNc2nc3ccccc3s2)c1 | -18.2% | 
Clc1nccc2c1ccc1ccccc12 | -13.2% | 
Cc1cc2nc3c(=O)[nH]c(=O)nc-3n(C[C@H](O)[C@H](O)[C@H](O)COP(=O)(O)OP(=O)(O)OC[C@H]3O[C@@H](n4cnc5c(N)ncnc54)[C@H](O)[C@H]3O)c2cc1C | 162% [at 28.5 µM] | 
O=C(O)Cc1ccc(O)c(O)c1 | -4.93% | 
COC(=O)[C@H]1[C@H]2C[C@H]3c4[nH]c5ccccc5c4CCN3C[C@H]2CC[C@@H]1O | -21% | 
Cc1cccc(C2CN(C)CCc3c2cc(O)c(O)c3Cl)c1 (stereo not given) | -16.8% | 
Nc1[nH]c(=O)nc2c1ncn2C1OC(CO)C(O)C1O (stereo not given) | -17% | 
CCN1C(=O)C=CC1=O | -5.26% | 
Nc1ccnc2c1ncn2[C@@H]1O[C@H](CO)[C@@H](O)[C@H]1O |  | 14.1 µM (active)
CC(Cc1ccc(O)c(O)c1)C(C)Cc1ccc(O)c(O)c1 (stereo not given) |  | 39.8 µM (active)
O=C1Cc2c([nH]c3ccc(Br)cc23)-c2ccccc2N1 | -5.93% | 
COc1cc2c(NC3CCN(C(C)C)CC3)nc(N3CCCN(c4ccccc4)CC3)nc2cc1OCCCN1CCCC1 | -4.98% | 
CCC(=O)c1ccc2c(c1)N(CCCN(C)C)c1ccccc1S2 | -10.4% | 
CN(C)c1ccc(/C=C2\C(=O)Nc3ccccc32)cc1 |  | 10 µM (active)
Cc1cc(C)c(/C=C2\C(=O)Nc3ccccc32)[nH]1 | -16.7% | 
CC(C)NC[C@@H](O)c1ccc(O)c(O)c1 | -5.82% | 
Cc1[nH]c(=O)c(C#N)cc1-c1ccc2nccn2c1 | -11.5% | 
O=C(N[C@@H](Cc1ccccc1)C(=O)CCl)OCc1ccccc1 | -28.6% | 
COc1cc2nc(N3CCCN(C)CC3)nc(NC3CCNCC3)c2cc1OC | -5.53% | 

Structure (SMILES) | activity change, negative = inhibition | Potency
O=C1Nc2ccc(I)cc2/C1=C/c1cc(Br)c(O)c(Br)c1 |  | 25.1 µM (active)
COc1cc(CNC(=O)CCCCCCC(C)C)ccc1O | -12.2% | 
Nc1nc(=S)c2ncn([C@H]3O[C@@H](CO)[C@@H](O)[C@@H]3O)c2[nH]1 | -7.78% [at 28.5 µM] | 
CCNC(=O)[C@H]1O[C@H](n2cnc3c(N)nc(NCCc4ccc(CCC(=O)O)cc4)nc32)[C@@H](O)[C@@H]1O | -13.3% | 
CN(C)[C@@H]1C(=O)C(C(N)=O)=C(O)[C@@]2(O)C(=O)C3=C(O)c4c(O)ccc(Cl)c4[C@@H](O)[C@H]3C[C@@H]12 | -21.8% | 
Nc1ncnc2c1ncn2[C@@H]1O[C@H](COP(=O)(O)OP(=O)(O)OC[C@H]2OC(O)[C@H](O)[C@@H]2O)[C@@H](O)[C@H]1O (stereo not given in full) | 326% | 
COc1cc2nc(N3CCCN(C)CC3)nc(N3CCN(C)CC3)c2cc1OC | -10.6% | 
O=C1c2c(O)cc(O)cc2OC(c2ccc(O)c(O)c2)C1O (stereo not given) | -6.75% | 
Brc1c(NC2=NCCN2)ccc2nccnc12 | -12.4% | 
OC[C@H]1O[C@@H](n2cnc3cncnc32)[C@H](O)[C@@H]1O |  | 11.2 µM (active)
CN(C)CCCc1cc(C(=O)Nc2ccc(-c3ccncc3)cc2)ccc1O | -9.81% | 
Cc1cc(O)c2c(c1)C(=O)c1cc(O)cc(O)c1C2=O | -12.1% | 
C=CCN1CCc2c(cc(O)c(O)c2Cl)C(c2ccccc2)C1 (stereo not given) | -10.9% | 
CSc1nc(N)c2ncn([C@@H]3O[C@H](COP(=O)(O)OP(=O)(O)OP(=O)(O)O)[C@@H](O)[C@H]3O)c2n1 | -12.5% | 
CC(CN1c2ccccc2Sc2ccccc21)N(C)C (stereo not given) | 98.6% | 
Clc1ccc(N2CCN(Cc3c[nH]c4ncccc34)CC2)cc1 | -2.3% | 
O=c1ccc2ccc(O)c(O)c2o1 | -8.78% | 
C=Cc1c(C)c2cc3[nH]c(cc4nc(cc5nc(cc1[nH]2)C(C)=C5CCC(=O)O)C(CCC(=O)O)=C4C)c(C)c3C=C | -14.1% | 
CN1Cc2sccc2C(c2ccc(O)c(O)c2)C1 (stereo not given) | -7.5% | 
O=C(/C=C/c1ccc(O)c(O)c1)OCCc1ccccc1 | 1.7% | 
